The panel holds about 83,000 compounds, 20% with a hit somewhere; the sample as a whole holds those more often.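 Method: cells in 96-well plates; compound added at one concentration; 48 h incubation; percent growth measured; values under 10 scored active.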 Unmarked numbers belong to inactive results. The source made the active and inactive calls.

Assay in all cases: NCI-60 one-dose screen, 48 h (100 = growth as untreated, 0 = no growth, -100 = all killed)
Holding throughout (details): 10 µM unless noted

In assay [1] the test system is NCI-H23 lung.
The test system of assay [2] is NCI-H226 lung.
Assay [3] relates to NCI-H322M lung.
For assay [4], the system named is HOP-62 NSCLC.
Assay [5] has as its system NCI-H460 lung.
For assay [6], the system named is HOP-92 NSCLC.
Assay [7] deals with NCI-H522 lung.
Assay [8] relates to A549/ATCC NSCLC.
Assay [9] concerns 786-0 renal.
Assay [10] has as its system COLO 205 colon.

Take `COc1cc(Cn2c(SCC(=O)Nc3ccc(Cl)cc3)nc3ccccc3c2=O)cc(OC)c1OC`: the growth in assay [1] is 73%; in [2], 39.1%; in assay [3] it was 64.4%; in [4], 54%; in assay [5], 17.7%; in [6], -20.8% (active). Further, the growth in [7] was 40.9%; in [8], 64.9%; in assay [9], -11% (active); in assay [10], 92.9%.

Turning to `O=C(CN1CCN(c2cc3c(cc2F)c(=O)c(C(=O)O)cn3C2CC2)CC1)Nc1ccc(C(=O)/C=C/c2ccccc2)cc1`, the growth in [1] is 24%; in assay [2], 57.4%; in [3] it was 73.7%; in assay [4], 59.4%; in assay [5], 7.12% (active); in assay [6], 14.9%. Moreover, the growth in assay [7] was 10.6%; in assay [8] it was 4.12% (active); in [9] it was 23.2%; in [10] it was 108%.

Consider `CC/C=C\C/C=C\C[C@H](O)C/C=C1/C(=O)C=C[C@H]1C/C=C\CCC(=O)OC`, for which the growth in [1] is 54.3% [8.25 µM]; in assay [2], 69.9% [8.25 µM]; in [3], 90.2% [8.25 µM]; in assay [4] it was 37.6% [8.25 µM]; in [5] it was 90.2% [8.25 µM]; in assay [6], 58.6% [8.25 µM]. The growth in assay [7] is -30.8% [8.25 µM] (active); in assay [8], 53.4% [8.25 µM]; in [9], 44.7% [8.25 µM]; in assay [10] it was 0.861% [8.25 µM] (active).

For `COc1cccc(NC(=O)Cn2cc3c(=O)oc4ccccc4c3n2)c1`, the growth in [1] was 102%; in [2], 104%; in assay [3], 98.9%; in assay [4], 116%; in assay [5], 101%; in assay [6], 93.8%. Also, the growth is 83.1% in [7], 105% in assay [8], 98.4% in assay [9] and 101% in [10].

In the case of `C/C(=N\NC(=O)CC#N)c1cc2cc(Cl)ccc2o1`, the growth in assay [1] is 97.2%; in [2], 94.6%; in assay [3] it was 97.2%; in assay [4], 92.8%; in assay [5], 94.2%; in [6] it was -13.3% (active). Besides, the growth in assay [7] is 84.4%; in assay [8], 111%; in assay [9], 105%; in assay [10], 99.7%.

With `O=C(CSc1nc(-c2ccc(Cl)cc2)cn1-c1ccc(Cl)cc1)c1ccc(Br)cc1`, the growth was 77.1% in assay [1]; 68.4% in assay [2]; 94.2% in assay [3]; 48.3% in [4]; 50.8% in assay [5]; 43.9% in assay [6]. In addition, the growth in [7] was 58.8%; in assay [8] it was 59.2%; in assay [9] it was 34.7%; in [10], 81.7%.

Regarding `CC(C)[C@H](CO)Nc1nc(Nc2ccc(C(=O)NCCNS(=O)(=O)c3cccc4c(N(C)C)cccc34)c(Cl)c2)c2ncn(C(C)C)c2n1`, the growth in assay [1] was 25.3%; in assay [2], 22%; in assay [3], 15.4%; in [4], 1.86% (active); in assay [5], 16.2%; in assay [6], -9.2% (active). In addition, the growth was -31.5% (active) in [7], 0.602% (active) in assay [8], -1.14% (active) in assay [9] and -69.3% (active) in assay [10].

`CCc1cccc(C)c1NC(=O)c1sc2nc3c(cc2c1N)C(=O)CCC3`: the growth in assay [1] is 39.1%; in assay [2], 62.1%; in assay [3], 51.3%; in [4], 23.3%; in assay [5], 8.12% (active); in assay [6] it was 79.2%. The growth in assay [7] was -0.871% (active); in assay [8] it was 22.9%; in [9], 38.7%; in assay [10], -7.24% (active).

Consider `COc1ccc(C2CC(c3cccs3)=NN2c2ccc(S(=O)(=O)NC(=O)NCc3cccc(OC)c3)cc2)cc1` (stereo not given), for which the growth was 97.6% in assay [1]; 110% in [2]; 102% in assay [3]; 81% in assay [4]; 109% in assay [5]; 87.1% in [6]. In addition, the growth in [7] is 87.3%; in assay [8], 5.45% (active); in assay [9], 101%; in assay [10], -63.5% (active).

On to `O=C1CCCCC=C1C[N+](=O)[O-]`, for which the growth is 91.5% in assay [1]; 86.3% in [2]; 105% in assay [3]; 107% in [4]; 102% in [5]; 90% in [6]. Besides, the growth in [7] was -12.3% (active); in assay [8], 121%; in assay [9], 102%; in assay [10], 43%.

For the compound `NC(=S)NN=C1CCCCC1`, the growth was 89.5% in [1]; 87.5% in assay [2]; 99.3% in assay [3]; 91.9% in [4]; 97.8% in assay [5]; 92.1% in [6]. In addition, the growth in assay [7] is 70.3%; in [8], 84.7%; in assay [9], 106%; in [10], 93.2%.

`CSc1nc(-c2cc3ccccc3o2)cc(-c2ccc(Cl)cc2)c1C#N`: the growth in assay [1] was 44.8%; in [2], 39.1%; in assay [3], 82.2%; in [4] it was 69.8%; in [5] it was 24%; in assay [6] it was 10.3%. Moreover, the growth in [7] was 25.6%; in assay [8], 32%; in assay [9] it was 90.3%; in [10] it was 42.7%.

For the compound `COc1cc(CCn2nnc3c(NCCCCO)ncnc32)cc(OC)c1`, the growth in assay [1] is 94.5%; in [2], 99.3%; in assay [3], 99.3%; in assay [4], 113%; in assay [5], 105%; in assay [6], 83.8%. Moreover, the growth is 111% in assay [7], 101% in [8], 105% in assay [9] and 109% in [10].

The values above are taken from PubChem BioAssay (NCI).
